The target of the experiment is Apoptosis regulator Bcl-2 (Homo sapiens) (UniProt P10415). Kind of experiment: Bcl-2 Bim peptide interaction hit potency – biochemical, dose response, multiplexed HTS hits, confirmation (AID 2075).

Calls of active or inactive are those of the source. No rule for the calls is given here.

Chain of Apoptosis regulator Bcl-2 (Homo sapiens) (P10415 whole entry, looked up): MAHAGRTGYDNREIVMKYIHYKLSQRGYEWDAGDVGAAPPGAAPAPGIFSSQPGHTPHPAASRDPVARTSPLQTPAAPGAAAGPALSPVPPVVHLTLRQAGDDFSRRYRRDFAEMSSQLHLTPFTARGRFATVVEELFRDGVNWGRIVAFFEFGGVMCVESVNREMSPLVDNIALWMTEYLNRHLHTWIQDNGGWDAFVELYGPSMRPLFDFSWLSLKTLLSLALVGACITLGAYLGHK

As for `O=C1NC(=O)C(=Cc2ccc(-c3cc(Cl)ccc3[N+](=O)[O-])o2)C(=O)N1`, the call was inactive.

The values above are taken from PubChem BioAssay AID2075 (NMMLSC, 2009).
